Test systems include WNK4; ZAK; ZAP70; p38-delta.
Details in all cases: concentration: 1 μM, replicates: in singlicate; n = 1
In the next experiment the test system is T1, YANK1.
T1 construct: gene STK32A

A further experiment has as its system T2, YANK2.
T2 construct: gene STK32B

For another experiment, the system named is T3, YANK3.
T3 construct: gene STK32C

A further experiment relates to T4, YES.
T4 construct: gene YES1

The subject of a further experiment is T5, YSK1.
T5 construct: gene STK25

A further experiment has as its system T6, YSK4.
T6 construct: gene MAP3K19

The next experiment deals with T7, p38-alpha.
T7 construct: gene MAPK14

The test system of another experiment is T8, p38-beta.
T8 construct: gene MAPK11

For another experiment, the system named is T9, p38-gamma.
T9 construct: gene MAPK12

The structures appear in SMILES notation.
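Further: KINOMEscan kinase panel screen.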

For the compound `CNc1nccc(-c2c(-c3ccc(F)cc3)ncn2CCCN2CCOCC2)n1` [SB-222516], the “%Inh” value in the experiment with WNK4, in the experiment with YANK1, in the experiment on YANK2, with YANK3, in the experiment with YES and in the experiment on YSK1 was 0% each time. In addition, the “%Inh” value in the experiment with YSK4 is 7%; in the experiment on ZAK, 6%; with ZAP70, 5%; in the experiment with p38-alpha it was 13%; in the experiment on p38-beta, 15%; in the experiment on p38-delta, 0%. The “%Inh” value in the experiment with p38-gamma is 4%.

In the case of `Cc1ccc(NC(=O)c2cccc(C#N)c2)cc1-c1ccc(C(=O)Nc2ccncc2)cc1` [GSK1398463], the “%Inh” value with WNK4 came out at 3%; with YANK1, 14%; in the experiment with YANK2 it was 0%; in the experiment on YANK3, 11%; in the experiment with YES it was 24%; with YSK1, 9%. Also, the “%Inh” value in the experiment on YSK4 worked out at 64%; in the experiment with ZAK, 12%; with ZAP70, 0%; in the experiment with p38-alpha it was 47%; with p38-beta, 9%; with p38-delta it was 48%. Also, in the experiment with p38-gamma, the “%Inh” value is 26%.

Take `CS(=O)(=O)CCNCc1nc(-c2ccc3ncnc(Nc4ccc(OCc5cccc(F)c5)c(Cl)c4)c3c2)cs1.Cl` [GW583340]: the “%Inh” value in the experiment on WNK4 stood at 0%; with YANK1, 0%; in the experiment with YANK2, 0%; in the experiment on YANK3 it was 0%; with YES, 3%; in the experiment with YSK1, 0%. The “%Inh” value in the experiment with YSK4 amounted to 17%; in the experiment with ZAK, 91.6%; in the experiment with ZAP70, 0%; in the experiment with p38-alpha, 18%; in the experiment on p38-beta, 0%; in the experiment on p38-delta, 47%. For the same compound, the “%Inh” value in the experiment with p38-gamma was 0%.

Regarding `Clc1cccc(-c2nc(Nc3ccncc3)c3ccccc3n2)c1` [GW873004], the “%Inh” value with WNK4 was found to be 0%; with YANK1, 0%; in the experiment with YANK2 it was 0%; with YANK3 it was 0%; in the experiment with YES, 34%; in the experiment on YSK1, 0%. In addition, the “%Inh” value is 0% with YSK4; 0% in the experiment with ZAK; 0% with ZAP70; 0% with p38-alpha; 0% in the experiment with p38-beta; 17% in the experiment on p38-delta. Further, the “%Inh” value with p38-gamma turned out to be 0%.

Turning to `Fc1cccc(COc2ccc(Nc3ncnc4nn5ccccc5c34)cc2Cl)c1` [GW689066], the “%Inh” value is 23% in the experiment on WNK4; 0% in the experiment on YANK1; 0% in the experiment with YANK2; 6% with YANK3; 13% in the experiment on YES; 1% in the experiment on YSK1. Besides, the “%Inh” value in the experiment with YSK4 came to 3%; with ZAK, 4%; in the experiment with ZAP70, 0%; in the experiment with p38-alpha, 11%; with p38-beta, 0%; with p38-delta, 25%. The “%Inh” value with p38-gamma is recorded as 0%.

For `Fc1cccc(COc2ccc(Nc3ncnc4cc[nH]c34)cc2Cl)c1`, the “%Inh” value came out at 28% in the experiment with WNK4; 26% in the experiment on YANK1; 0% with YANK2; 9% in the experiment on YANK3; 20% in the experiment with YES; 0% with YSK1. Moreover, the “%Inh” value amounted to 18% with YSK4; 0% in the experiment with ZAK; 0% in the experiment with ZAP70; 0% in the experiment with p38-alpha; 13% in the experiment with p38-beta; 28% with p38-delta. Also, in the experiment on p38-gamma, the “%Inh” value amounted to 20%.

Turning to `CC(C)(C)OC(=O)NC1CCCN(c2cc(-c3ccc4c(N)n[nH]c4c3)nc(N)n2)C1` (stereo not shown) [GSK2286096], the “%Inh” value in the experiment on WNK4 is listed as 12%; in the experiment on YANK1 it was 10%; in the experiment with YANK2 it was 0%; in the experiment on YANK3, 0%; in the experiment with YES, 1%; in the experiment on YSK1, 2%. For the same compound, the “%Inh” value came out at 20% in the experiment with YSK4; 0% with ZAK; 0% with ZAP70; 0% in the experiment with p38-alpha; 0% with p38-beta; 47% with p38-delta. In addition, the “%Inh” value in the experiment on p38-gamma worked out at 0%.

Take `Fc1ccc(Nc2nccc(-c3c(-c4ccc(Cl)cc4)nn4ncccc34)n2)cc1F` [GW829058]: the “%Inh” value in the experiment with WNK4 was 28%; with YANK1, 0%; with YANK2, 4%; with YANK3 it was 30%; with YES, 0%; with YSK1, 0%. Further, the “%Inh” value with YSK4 came to 47%; with ZAK it was 18%; with ZAP70, 13%; with p38-alpha, 26%; with p38-beta, 19%; with p38-delta, 4%. In addition, in the experiment with p38-gamma, the “%Inh” value was 37%.

Turning to `COc1cc2c(Nc3cccc(NC(=O)c4ccccc4)c3)ncnc2cc1OCCCN1CCOCC1` [GSK223810], the “%Inh” value in the experiment on WNK4 was found to be 0%; in the experiment with YANK1, 7%; with YANK2, 0%; in the experiment on YANK3 it was 2%; in the experiment with YES it was 15%; with YSK1 it was 12%. Also, the “%Inh” value with YSK4 is listed as 36%; in the experiment on ZAK, 0%; in the experiment with ZAP70, 0%; in the experiment on p38-alpha, 81%; with p38-beta it was 89%; in the experiment on p38-delta it was 0%. In addition, the “%Inh” value in the experiment with p38-gamma is given as 6%.

`CCc1nc(-c2cccc(C)c2)c(-c2ccnc(NC(=O)c3ccccc3)c2)s1`: the “%Inh” value is 18% in the experiment with WNK4; 13% in the experiment on YANK1; 41% with YANK2; 15% with YANK3; 19% in the experiment with YES; 2% in the experiment on YSK1. Moreover, the “%Inh” value in the experiment with YSK4 came out at 23%; with ZAK, 0%; in the experiment with ZAP70, 0%; in the experiment on p38-beta, 68%; in the experiment on p38-gamma, 32%.

In the case of `Fc1ccc(-c2ncn(CCCNCc3ccccc3)c2-c2ccncc2)cc1`, the “%Inh” value in the experiment on WNK4 was 0%; with YANK1 it was 17%; with YANK2, 0%; in the experiment on YANK3, 7%; in the experiment on YES it was 17%; with YSK1, 0%. Moreover, the “%Inh” value is 9% in the experiment on YSK4; 10% in the experiment with ZAK; 11% in the experiment on ZAP70; 77% in the experiment with p38-alpha; 4% in the experiment on p38-beta; 1% with p38-delta. The “%Inh” value in the experiment with p38-gamma is reported as 24%.

Consider `Nc1nc(-c2ccc3c(N)n[nH]c3c2)cc(N2CCC[C@@H](C(=O)Nc3ccccc3)C2)n1.O=C(O)C(F)(F)F.O=C(O)C(F)(F)F` [GSK2288359], for which the “%Inh” value in the experiment on WNK4 is recorded as 0%; in the experiment on YANK1 it was 4%; with YANK2, 0%; in the experiment with YANK3, 0%; with YES it was 0%; in the experiment with YSK1, 5%. Moreover, the “%Inh” value in the experiment with YSK4 is listed as 9%; in the experiment with ZAK it was 3%; with ZAP70 it was 0%; in the experiment on p38-alpha, 0%; in the experiment on p38-beta it was 0%; in the experiment on p38-delta, 18%. In addition, in the experiment with p38-gamma, the “%Inh” value is reported as 27%.

Turning to `Clc1cc(Nc2ncnc3cc[nH]c23)ccc1OCc1ccccn1`, the “%Inh” value is given as 25% in the experiment with WNK4; 12% in the experiment with YANK1; 3% in the experiment on YANK2; 51% in the experiment with YANK3; 0% with YES; 0% in the experiment with YSK1. Besides, the “%Inh” value in the experiment with YSK4 is given as 34%; in the experiment on ZAK, 18%; in the experiment on ZAP70 it was 0%; in the experiment with p38-alpha it was 18%; with p38-beta, 26%; in the experiment with p38-delta, 37%. In the experiment with p38-gamma, the “%Inh” value was found to be 22%.

With `COC(=O)c1cccc(NC(=O)NCCNc2ccnc(Nc3ccc(F)cc3)n2)c1` [GSK1379883], the “%Inh” value in the experiment with WNK4 is reported as 36%; with YANK1, 0%; with YANK2 it was 20%; in the experiment with YANK3, 0%; in the experiment on YES, 14%; with YSK1, 14%. Moreover, the “%Inh” value in the experiment with YSK4 stood at 8%; with ZAK it was 0%; with ZAP70 it was 0%; with p38-alpha, 3%; in the experiment on p38-beta it was 0%; with p38-delta, 40%. In addition, the “%Inh” value with p38-gamma was found to be 0%.

For the compound `COc1ccc(-c2oc3ncnc(N)c3c2-c2ccc(OC)cc2)cc1` [SB-589132], the “%Inh” value in the experiment on WNK4 turned out to be 55%; in the experiment with YANK1 it was 19%; in the experiment on YANK2, 12%; with YANK3, 21%; in the experiment with YES, 44%; in the experiment with YSK1 it was 6%. Further, the “%Inh” value is recorded as 57% in the experiment on YSK4; 9% in the experiment on ZAK; 0% in the experiment on ZAP70; 7% in the experiment with p38-alpha; 0% in the experiment with p38-beta; 42% in the experiment with p38-delta. Besides, the “%Inh” value with p38-gamma came out at 8%.

These data come from article PMC5540273 (PLoS ONE, 2017).
